# Screens deposited in PubChem by National Center for Advancing Translational Sciences (NCATS).
# This is a sample that favours compounds with a hit; in the whole collection about 12% have one here.
# Gal4-VP16 FLuc: inhibits Gal4-VP16 luciferase reporter, ROR gamma counter-screen; Drosophila S2 Gal4-VP16 UAS-luciferase, luminescence, 20 h; Potency, µM (doses to about 53.6 µM), hits mostly inhibitors; 310,000 tested, 3.5% active;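 note: Gal4-VP16 expression switched on by copper sulfate through the metallothionein promoter; nearly all actives have a fitted effect of over 50% in size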
# ALDH1A1 inh: ALDH1A1 (human) enzyme inhibition. P00352. Potency, µM (doses to about 75.3 µM), usual class: inhibitors. 220,000 tested, 7.3% active. Purified ALDH1A1, NADH fluorescence, propionaldehyde substrate; active = well fitted inhibition curve with a large enough effect, not every such curve was filed as active; inconclusive = small, poorly fitted or top-dose-only effect, or another doubt; inactive = no such curve, though single readings can be large or run the other way
# PLK1 PBD inh: PLK1 (human) polo-box domain binding inhibition; P53350; Plk1 PBD binding of FITC phosphopeptide, fluorescence polarization; Potency, µM, usual class: inhibitors; 360,000 tested, 2.8% active; AID 720504; note: series mostly up to about 57 µM; nearly all actives have a fitted effect of over 65% in size
# Sfp inh: blocks B. subtilis Sfp PPTase activity. Potency, µM, actives largely listed as inhibitors. 310,000 tested, 3.5% active. Biochemical Sfp PPTase activity, qHTS;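 note: the enzyme is Sfp with the accession as filed and its product quenches rhodamine fluorescence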
#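 After 15 min at room temperature with compound, 15 nM Sfp received 5 uM rhodamine-CoA plus 12.5 uM BHQ-2-ybbR (50 mM Hepes pH 7.6, 10 mM MgCl2). Rate came from the fluorescence difference over 30 min, ex 525/em 598 nm.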
# RORg inh: blocks mouse ROR gamma transcriptional activity; P51450; Drosophila S2 Gal4-RORgamma UAS-luciferase reporter, 20 h; Potency, µM (doses to about 53.6 µM), actives largely listed as inhibitors; 310,000 tested, 5.4% active; note: nearly all actives have a fitted effect of over 60% in size
# Target sequence (P51450 whole entry, looked up, the tested form may be a part): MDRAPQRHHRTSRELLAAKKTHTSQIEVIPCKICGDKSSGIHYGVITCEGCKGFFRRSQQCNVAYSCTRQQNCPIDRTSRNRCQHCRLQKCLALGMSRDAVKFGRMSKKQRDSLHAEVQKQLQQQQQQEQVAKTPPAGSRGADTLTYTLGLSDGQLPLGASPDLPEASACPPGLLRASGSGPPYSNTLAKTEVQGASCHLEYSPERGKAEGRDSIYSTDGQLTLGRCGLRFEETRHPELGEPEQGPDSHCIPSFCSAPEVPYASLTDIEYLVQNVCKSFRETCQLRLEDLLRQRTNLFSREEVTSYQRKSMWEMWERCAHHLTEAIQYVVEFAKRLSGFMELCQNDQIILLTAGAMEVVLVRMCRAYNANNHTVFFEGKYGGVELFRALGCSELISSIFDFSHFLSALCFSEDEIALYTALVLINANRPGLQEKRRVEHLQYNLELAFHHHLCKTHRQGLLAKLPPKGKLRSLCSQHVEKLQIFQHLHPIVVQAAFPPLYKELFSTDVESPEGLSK
#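 Compounds are pin-transferred onto Drosophila Schneider cells expressing a copper-inducible Gal4–ROR gamma transactivation domain fusion. After 1 hr, copper sulfate is added to 700 uM final; luciferase is read 20 hr later.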
# Numbers stand for hits; 0 = inactive; ? = inconclusive; - = not tested or not shown; [ ] = another dose, or the depositor's remark. Unless noted, calls come from the whole dose curve; as a rule, active = well fitted curve in the direction sought with a large enough effect; inconclusive = small, poorly fitted or top-dose-only effect, or another doubt; inactive = no such curve, though single readings can be large; an effect the other way counts as inactive or inconclusive.
SMILES,Gal4-VP16 FLuc,ALDH1A1 inh,PLK1 PBD inh,Sfp inh,RORg inh
Cn1c(=O)c2[nH]c(CCC(=O)O)nc2n(C)c1=O,-,0[13.5 µM],-,-,-
Cc1cccc(Sc2ccc([N+](=O)[O-])cc2[N+](=O)[O-])n1,0,0,0,0,0
COc1cccc(-c2cnc(C(O)c3ccc(-c4ccccc4)cc3)[nH]2)c1 (centres undefined),-,-,0,-,-
CCOC(=O)c1sc2nc(N3CCOCC3)c3c(c2c1N)CCCC3,0,?,0,0,0[10 µM]
CC1=NN(c2ccccc2)C(=O)[C@@H]1N=Nc1ccc(S(N)(=O)=O)cc1,-,0[13.5 µM],-,-,-
CC[C@]1(O)C[C@@H]2CN(CCc3c([nH]c4ccccc34)[C@](C(=O)OC)(c3cc4c(cc3OC)N(C=O)[C@H]3[C@@](O)(C(=O)OC)[C@H](C(=O)OC)[C@@]5(CC)C=CCN6CC[C@]43[C@H]65)C2)C1,0,0,-,0,0
OCCCSCCO,-,0[13.5 µM],-,-,-
CN(C)c1ccc(/C=N/NC(=O)COc2ccccc2)cc1,0,?,0,0,0
Cc1nc2cnc(N(C)C)nc2n(C2CC2)c1=O,0,?,-,0,0
CCOC(=O)C(C(=O)OCC)C(=O)c1cccc2ccc3ccccc3c12,-,-,0,-,-
O=C(CSc1ncccc1-c1nc2ccccc2[nH]1)NCc1ccco1,0,?,19µM,40µM,0
COc1cc(/C=N/Nc2ncc(C(F)(F)F)cc2Cl)cc(OC)c1O,20µM,0,0,89µM,11µM
COc1ccc(-n2c(=O)c(-c3ccc(Cl)cc3)nc3cnc(N4CCNCC4)nc32)cc1,0,?,-,0,?
COc1cccc(-c2sc3ccc(OC)cc3c2-c2cnc(N3CCOCC3)nc2)c1,-,-,0,-,-
C[C@@](Cc1ccccc1)(C(=O)O)N1C(=O)c2ccc(C(=O)O)cc2C1=O,0,-,-,0,0
O=C1Nc2cc(C(=O)N3CCN(c4ccccc4F)CC3)ccc2NC1CSCc1ccccc1F (centres undefined),0,-,-,56.2µM,0
CCOC(=O)c1ccc(NC(=S)NC(=O)COc2ccccc2)cc1,?,22µM,0,?,?
OCC1CCCN(C(=S)Nc2ccc(Nc3ccccc3)cc2)C1 (centres undefined),7.94µM,?,0,0,7.08µM
CSc1ccccc1OCc1cc(C(=O)N(C)CCn2nc(C)cc2C)no1,0,-,3.4µM,0,0
Cc1ccccc1OC(=O)n1c(=S)oc2cc(Cl)ccc21,?,7.1µM,13µM,0,?
O=C(CNc1ccc(F)cc1)N/N=C/c1c(O)ccc2ccccc12,2.8µM,-,0,0,1.3µM
CS(=O)(=O)c1nc(-c2ccco2)cc(C(F)(F)F)n1,2.8µM,?,-,0,2.5µM
C[C@@H]1CN([C@H](C)CO)C(=O)CCCn2nncc2CO[C@@H]1CN(C)C(=O)C1CC1,-,-,0,-,-
C[C@@H]1CN([C@@H](C)CO)C(=O)CCCn2nncc2CO[C@H]1CN(C)C(=O)C1CC1,-,-,0,-,-
Cc1cc(C)nc(-n2nc(C)cc2NC(=O)CN2CCCC2)n1,0,?,0,0,11.2µM
SMILES,Gal4-VP16 FLuc,ALDH1A1 inh,PLK1 PBD inh,Sfp inh,RORg inh
CC(C)Cn1c(C23CC4CC(CC(C4)C2)C3)n[nH]c1=S,3.2µM,-,0,?,3.2µM
CC(=O)c1ccc(NC(=O)Oc2ccccc2)cc1,0,0,0,0,0
COc1ccc(C(=O)N2CCN(c3ccc(NC(=O)Cc4ccccc4)cc3)CC2)cc1,0,-,0,0,0
O=C(CSc1nnc(-c2ccccc2Br)o1)N1CCN(C(=O)c2ccco2)CC1,0,8.9µM,0,0,0
CC(C)(C)c1ccc(NC(=O)c2cc(C3CCCN(C(=O)CCc4ccccc4)C3)on2)cc1 (centres undefined),-,-,0,-,-
Cc1ccc(S(=O)(=O)Nc2cc(Cl)c(O)c3ncccc23)cc1,1.3µM,-,?,0,0.71µM
N/C(=N\OC(=O)Cc1ccccc1)c1ccccn1,0,0,12µM,0,0
CCn1c(SCc2ccc(Cl)cc2)nc2nc3c(cc2c1=O)CCCC3,?,12.6µM,0,?,12.6µM
O=C(N/N=C/c1cccs1)c1ccc(-n2cccc2)cc1,11µM,0,0,0,6.3µM
CN(NC(=O)/C=C/C(=O)O)c1ncc(C(F)(F)F)cc1Cl,0,2.82µM,0,56.2µM,0
O=C(COc1ccc2ccccc2c1)NNC(=O)c1cnccn1,0,0,0,0,?
Cc1ccc(OCC(=O)Nc2ccc(N3CCCC3)cc2)cc1C,0,?,0,32µM,0
Cc1occc1C(=O)NNC(=O)Nc1ccc([N+](=O)[O-])cc1,0,14.1µM,0,0,0
C/C(Cl)=C/CSc1nc2c(c(=O)[nH]c(=O)n2C)n1C(C)C,0,?,0,0,0
Cn1nc(Oc2ncc(C(F)(F)F)cc2Cl)cc1C(F)(F)F,0,0,27µM,0,0
Cc1cc(O)c(C(C)C)cc1N=Cc1ccc([N+](=O)[O-])cc1,-,-,0,-,-
COc1cccc(/C=N/NC(=O)c2cc3c(OC)cccc3[nH]2)c1O,2.2µM,0,0,0,0.79µM
CCCCC(c1nnnn1C1CCCC1)N1CCN(C(=O)c2ccco2)CC1 (centres undefined),0,11.2µM,0,0,0
CCC(=O)N(c1nnc(SC(C)C(=O)Nc2ccc(N3CCOCC3)cc2)s1)C1CC1 (centres undefined),-,-,0,-,-
Cc1c(C(=O)N(C)CCC#N)oc2ccc(S(=O)(=O)N3CC(C)CC(C)C3)cc12 (centres undefined),0,-,18.9µM,0,0
Cc1c(N)cc2c(c1N)C(C)(C)CC2(C)C,-,-,0,-,-
COc1cc(OC)cc(C(=O)O/N=C(\N)c2cccc(C)c2)c1,?,-,0,0,0
O=[N+]([O-])c1ccc(C=Nc2ccccc2)cc1,-,-,0,-,-
Cc1ccccc1C(=O)Nc1cccc(C(=O)N/N=C/c2cc(Cl)cc([N+](=O)[O-])c2O)c1,2.51µM,1.26µM,0,0,1.12µM
COCCNc1nc(C)nc2c1nc(-c1ccccc1)n2CCN(C)C,0,?,-,0,0
CCc1nc2c(OCC(=O)C(C)(C)C)cccn2c1N(C)C(=O)Nc1ccccc1OC,-,-,0,-,-
Cc1nc(-c2ccc(NC(=O)/C=C\C(=O)O)cc2)cs1,0,?,21.2µM,0,0
Cc1nc2cnc(N3CCN(C)CC3)nc2n(C)c1=O,0,?,-,0,0
